# Only a sample is shown.
# aSyn 5UTR act: Activators working through SNCA 5'UTR binding (MLPCN); alpha-synuclein 5'UTR reporter, activators screen; activity score, % (tested at 7.5 µM), hits read low; 300,000 compounds, 7.1% hits; in the data active = activity score below about -60%
# Active calls of the source: *.
SMILES,aSyn 5UTR act
COc1ccc(NC(=O)CN2CCCCC2)c([N+](=O)[O-])c1,-98.0*
Brc1ccccc1-c1nnc(SCc2nc3ccccc3s2)o1,-243.6*
O=C(Nc1ccccc1OC(F)F)c1cc2c(s1)CCC2,-161.5*
CC(C)(C)c1nnc(NC(=O)c2ccc3c(c2)OCO3)s1,-191.1*
O=C(N/N=C/c1ccc2c(c1)OCO2)C1CC1,-66.7*
COc1cccc(/C=N/Nc2ncccc2[N+](=O)[O-])c1OC,91.6
COCC(=O)n1nc(-c2ccccc2)nc1NCc1ccc(N(C)C)cc1,-83.3*
CCOc1ccc(NC(=O)CN(c2ccc(OC)cc2)S(C)(=O)=O)cc1,-138.2*
O=C(Nc1ccc2oc(-c3ccncc3)nc2c1)c1ccc([N+](=O)[O-])o1,-118.3*
CCOC(=O)CNc1c(-c2ccc(O)cc2)nc2ccc(Cl)cn12,-68.5*
Cc1c(NC(=O)/C(C#N)=C/c2ccc(-c3ccccc3Cl)o2)c(=O)n(-c2ccccc2)n1C,56.0
Cc1ccc(C(=O)Nc2cccnc2Cl)cc1Cl,-156.2*
COc1cccc(C(=O)Nc2ccc(N(C)C)cc2)c1OC,-213.6*
Cc1cc(C(=O)Nc2ccc3[nH]ccc3c2)no1,-152.3*
O=C(NCC1CC1)Nc1ccc(Cl)cc1,-79.4*
Cc1ccc(/C=C/C(=O)c2ccc(N3CCOCC3)cc2)s1,-133.2*
CC(C)C(=O)Nc1nc2cc3c(cc2s1)OCO3,-178.5*
Cc1ccc(S(=O)(=O)Nc2cccc3cccnc23)cc1,63.4
N#C/C(=C/c1cccs1)c1ccccn1,-116.5*
CN(C)c1ccc(C2=NOC(CN3C(=O)c4ccccc4S3(=O)=O)C2)cc1 (configuration not stated),-134.3*
COc1cc(SC)ccc1C(=O)Nc1ccccc1C#N,-192.2*
CCCN(C(=O)c1cccs1)c1nnc(-c2ccncc2)s1,-99.8*
CN(C1=C(N2CCOCC2)C(=O)c2ccccc2C1=O)c1ccccc1,39.1
Cc1ccccc1-n1ncc2c(SCC(=O)NCc3cccs3)ncnc21,-113.6*
Cn1c(=O)oc2cc(NC(=O)CCl)ccc21,-107.3*
SMILES,aSyn 5UTR act
CCCCCCCCC[n+]1cccc2c3ccccc3ccc21,69.2
O=C(Nc1ccc(N2CCOCC2)cc1)c1cnsn1,106.4
Cn1c(NC(=O)/C=C\c2ccccc2)cc(=O)n(C)c1=O,-136.8*
CCC(=O)c1ccc(-c2ccccc2)cc1,-89.3*
O=C(N=C1c2ccccc2CN1c1ccc(F)cc1)c1ccc(Cl)nc1,-94.2*
Fc1ccc(F)c(C2=NNC(=Nc3ccccc3F)SC2)c1,-109.8*
COC(=O)Nc1nc2c(C)cccc2s1,-92.5*
COc1ccccc1N1CCN(C(=O)c2c(-c3ccccc3)noc2C)CC1,-77.6*
COc1ccc(-c2noc(Cc3ccccc3OC)n2)cc1,-64.3*
CCCN1CCC(=NNc2ccc(S(=O)(=O)N3CCOCC3)cc2[N+](=O)[O-])CC1,64.1
Cc1c(C)n(CCO)c2ncnc(Nc3ccc(F)cc3)c12,-64.0*
c1ccc(-c2cc(N3CCCCC3)ncn2)cc1,-134.8*
COCc1nc2ccccc2n1Cc1ccc(Br)cc1,-79.9*
CC1(C(=O)OCc2cc(=O)n3cc(Br)ccc3n2)CC1(Cl)Cl (configuration not stated),-140.0*
CCOC(=O)C1(CCCc2ccccc2)CCN(Cc2cnc(C)s2)CC1,-62.5*
COc1cccc(/C=N/Nc2ncnc3scc(-c4ccccc4)c23)c1O,60.7
Cc1ncc(CO)c(/C=N/N=C/c2ccccc2O)c1O,-88.7*
COc1ccc(C(=O)/C=C/c2cccs2)c(OC(=O)c2cccc([N+](=O)[O-])c2)c1,-366.0*
CC(=O)c1cccc(NC(=O)c2ccc3c(c2)CCCC3)c1,-132.2*
Cn1c(NNC(=O)c2ccccc2F)cc(=O)n(C)c1=O,45.7
Cc1ccc(O)c(CNc2ccccn2)c1,-67.2*
CC(=O)c1cccc(NC(=O)/C=C/c2ccc([N+](=O)[O-])s2)c1,-326.0*
COC(=O)c1ccc(C(=O)NC2CCCc3c2cnn3-c2ccc(C)c(C)c2)cc1 (configuration not stated),104.5
CSc1nnc2c(n1)c(C)nn2-c1ccc(C)cc1,-179.7*
COc1ccc(-c2csc(NC(=O)C3=COCCO3)n2)c(OC)c1,-86.3*
SMILES,aSyn 5UTR act
CCCC(O)(CCC)C(=O)NN(C(=O)CCl)c1ccccc1,-68.8*
O=C(COC(=O)CNC(=O)c1cccs1)Nc1ccccc1C(F)(F)F,-94.7*
O=C(NNc1c2ccccc2nc2ccccc12)c1ccccc1O,-92.9*
O=C1c2ccccc2S(=O)(=O)N1CC1CC(c2ccc(Cl)cc2)=NO1 (configuration not stated),-197.4*
O=C(O)c1ccc(NC(=S)NC(=O)c2ccc(-c3ccccc3)cc2)cc1,-96.5*
O=C(Nc1ccc2oc(-c3cccnc3)nc2c1)c1ccc([N+](=O)[O-])o1,-96.6*
Cc1ccc(CNc2nc3ccccc3s2)s1,78.4
CC(C)(C)c1nnc2sc(SCC(=O)c3ccc4c(c3)OCCO4)nn2c1=O,-156.4*
COc1ccc(-c2cc(C(=O)N3CCCCCC3)no2)cc1,-85.5*
CC(=O)Nc1ccc(-c2csc(-c3cccnc3)n2)cc1,-112.0*
CCCCOc1ccc(-c2nc(SCC(N)=O)n[nH]2)cc1,-114.2*
CC(C)CSc1nc2ccccc2[nH]1,-95.2*
N#C/C(=C\c1ccc(Sc2ccccc2)o1)c1nc2ccccc2[nH]1,-219.2*
NC(=O)COc1ccc2oc(-c3ccccc3)cc(=O)c2c1,-166.1*
CC(C)Oc1cccc(-c2cc(C(=O)NC(=S)N(C)c3ccccc3C(=O)O)c3ccccc3n2)c1,-74.7*
Cc1ccc(OCc2cc(C(=O)N(C)CCc3ccccn3)no2)cc1C,-73.2*
Cc1ccccc1NC(=O)/C=C/c1cccs1,-118.6*
CCOc1ccc(NC(=O)c2cc3ccccc3cc2O)cc1,-201.0*
COc1ccc2cc(OCC(=O)NNC(=O)Nc3ccc(C(C)=O)cc3)ccc2c1,-88.4*
COc1ccc(NC(=O)c2ccc(Br)o2)c([N+](=O)[O-])c1,-109.5*
O=C(O)c1cccc(COc2ccc(CO)cc2Cl)c1,105.4
COc1cccc(Nc2nc(-c3cccc(N4C(=O)c5ccccc5C4=O)c3)cs2)c1,-62.0*
O=C(O)c1cc(N/N=C/c2c(O)ccc3ccccc23)ccc1Cl,-65.9*
Oc1ccc(C2C(c3ccccc3)=NN=C(c3ccc(Cl)cc3)N2O)c(O)c1 (configuration not stated),-72.4*
CCN1CCN(c2cc(C)c3cc(NC(=O)c4cc(OC)cc(OC)c4)ccc3n2)CC1,-97.8*
SMILES,aSyn 5UTR act
CCOC(=O)C1(Cc2ccccc2Cl)CCN(C(=O)c2cnccn2)CC1,-125.0*
COc1cccc2sc(/N=C/N(C)C)nc12,-81.4*
Cc1cccc(/C=C/C(=O)c2ccc(N3CCOCC3)cc2)c1,-114.3*
COc1ccc(-n2c(C)cc(C(=O)CSc3ccc(NC(C)=O)cc3)c2C)cc1,-89.1*
COc1ccc(-c2nnc(NC(=O)c3ccc4c(c3)OCCO4)o2)cc1,104.7
Cc1cc(N2CCCC2)ccc1/C=C1\NC(=S)N(C)C1=O,-261.4*
CCOC(=O)C1CCN(C(=O)c2cc3cc4cc(OC)ccc4nc3o2)CC1,-71.1*
CC(=O)c1cccc(N=Nc2c(C)[nH]c3ccccc23)c1,-150.0*
O=c1cc(-c2ccccc2)[nH]c2ccc(F)cc12,86.6
O=C(N/N=C\c1ccc2c(c1)OCO2)c1ccco1,-102.5*
Cc1cc(/C=N/NC(=O)c2ccccc2F)c(C)n1-c1ccccc1,-132.9*
CCCCOc1ccc(CSC2=NCCN2)cc1[N+](=O)[O-],-82.0*
COc1cc(OC)cc(C(=O)NC(=S)NNC(=O)c2cnccn2)c1,73.2
C/C(=N\Nc1cccc([N+](=O)[O-])c1)c1cc2ccccc2o1,-165.5*
CCOC(=O)N/N=C/C(Cl)=C/c1ccccc1,-127.8*

# Assay outcomes from PubChem BioAssay.
